High-throughput results: PubChem BioAssay, National Center for Advancing Translational Sciences (NCATS)
GLS inh = glutaminase GLS (human) inhibition. GLS enzymatic activity, qHTS titration. Potency, µM (top dose mostly 45.5 µM), without a hit: top-dose activity change, negative = inhibition, usual class: inhibitors. 410,000 compounds, 0.21% hits; also: % is scaled to controls: 0 for no effect and ±100 for the full control effect
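Coupled fluorescence readout: glutamate oxidase/HRP/Amplex Red detect glutamate formed by hKGA from L-glutamine (1 mM solution added). Buffer 45 mM KH2PO4 pH 8.2, 0.02% Tween-20; reads at t0 and 30 min RT.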
BAZ2B block = blocks human BAZ2B; Potency, µM (titrated, usually from 114 µM), inactives show at the top dose activity change, negative = inhibition, hits mostly inhibitors; AlphaScreen BAZ2B-H3K14Ac peptide displacement; Q9UIF8; 360,000 compounds, 4.4% hits; AID 504333; also: % is scaled to controls: 0 for no effect and ±100 for the full control effect; nearly all actives have a fitted effect of over 60% in size
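Compounds, titrated to a top concentration of 110 uM, were incubated 30 min at room temperature with preformed BAZ2B/acetyl-K14 H3 peptide complex (50 nM each). Proximity signal was measured by AlphaScreen after 20 min with beads.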
L3MBTL1 inh = L3MBTL1 (human) inhibition | Q9Y468 | AlphaScreen L3MBTL1–H3K9me1 peptide binding | Potency, µM (titrated, usually from 57.1 µM), inactives show at the highest dose activity, negative = inhibition, most hits filed as inhibitors | 230,000 compounds, 0.66% hits; also: % is scaled to controls: 0 for no effect and ±100 for the full control effect; nearly all actives have a fitted effect of over 60% in size
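L3MBTL1 50 nM + b-AHA-H3(1-15)K9me1 75 nM, 30 min RT; compound added, 30 min RT; streptavidin donor/Ni-chelate acceptor beads 10 ug/mL each final, 30 min RT dark; AlphaScreen read.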
JMJD2A Tudor inh = inhibitors of human JMJD2A Tudor domain | O75164 | AlphaScreen JMJD2A-Tudor / H3K4me3 peptide binding | Potency, µM (doses to about 114 µM), for the others: at the highest dose activity change, negative = inhibition, most hits filed as inhibitors | 390,000 compounds, 4.4% hits; also: % is scaled to controls: 0 for no effect and ±100 for the full control effect; nearly all actives have a fitted effect of over 50% in size
G9a block = inhibitors of human histone lysine methyltransferase G9a; Q96KQ7; G9a H3K9 monomethylation, AlphaScreen, 2 h; Potency, µM (highest dose often 102 µM), for inactives: at the top dose activity, negative = inhibition, hits mostly inhibitors; 350,000 compounds, 8.8% hits; AID 504332; also: % is scaled to controls: 0 for no effect and ±100 for the full control effect; nearly all actives have a fitted effect of over 75% in size
Target sequence (Q96KQ7 913-1193 limits assumed): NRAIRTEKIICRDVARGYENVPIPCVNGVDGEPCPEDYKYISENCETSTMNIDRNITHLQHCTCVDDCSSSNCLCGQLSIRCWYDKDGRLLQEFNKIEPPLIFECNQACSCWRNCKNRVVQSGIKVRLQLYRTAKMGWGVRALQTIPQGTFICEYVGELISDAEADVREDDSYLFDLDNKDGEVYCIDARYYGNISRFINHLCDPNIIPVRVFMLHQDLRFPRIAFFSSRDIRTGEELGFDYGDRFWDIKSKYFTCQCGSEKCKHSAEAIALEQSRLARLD
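Using a bead-based AlphaScreen, monomethylated H3K9 product from 2 h room-temperature reactions (G9a 20 nM, peptide 500 nM, SAM 20 uM) was detected with 0.5 ug/mL rabbit anti-H3K9me1 antibody.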
HP1b binding inh = HP1-beta chromodomain-methylated histone interaction inhibition; 390,000 compounds, 0.56% hits; Potency, µM (doses to about 114 µM), without a hit: at the highest dose activity change, negative = inhibition, hits mostly inhibitors; AID 540317; AlphaScreen HP1-beta / biotin-H3K9me3 peptide binding; P83916; also: nearly all actives have a fitted effect of over 70% in size
Target sequence (P83916 whole entry, looked up): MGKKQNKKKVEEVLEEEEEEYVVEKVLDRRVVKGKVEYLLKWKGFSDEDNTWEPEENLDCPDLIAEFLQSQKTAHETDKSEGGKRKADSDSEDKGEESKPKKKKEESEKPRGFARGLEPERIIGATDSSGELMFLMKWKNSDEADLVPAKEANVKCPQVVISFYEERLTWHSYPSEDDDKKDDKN
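HP1-beta protein (50 nM final) preincubated 30 min at room temperature with biotinylated H3(1-18)K9me3 peptide (50 nM) in PBS pH 7.4, 0.01% Tween-20, then compound added for 30 min. AlphaScreen streptavidin donor/nickel chelate acceptor beads (10 ug/mL final), 30 min dark, luminescence read.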
* marks the source's active call; other numbers are inactive results; ? = inconclusive; . = no result shown; [ ] = remark or other dose. The list is not random: actives were taken first. Their share in the collection is about 10%. Calls follow the shape of the dose curve; as a rule, active = well fitted curve in the direction sought with a large enough effect; inconclusive = small, poorly fitted or top-dose-only effect, or another doubt; inactive = no such curve, though single readings can be large; an effect the other way counts as inactive or inconclusive. Potency is read from the fitted curve at half-maximal effect.

SMILES	GLS inh	BAZ2B block	L3MBTL1 inh	JMJD2A Tudor inh	G9a block	HP1b binding inh
COC(=O)Cn1c(=O)oc2ccc(C)cc21	0.0%	-0.1%	1.3%	31.6µM*	-30.2%	-14.1%
CCC(C)N(C(=O)COC(=O)CSc1ccc([N+](=O)[O-])cc1)C1CCS(=O)(=O)C1 (stereo not given)	-8.8%	-27.3%	.	-8.2%	39.8µM*	19.0%
COc1ccc(CCC(=O)O)c(O)c1	-21.7%	?	.	-23.8%	2.7%[12.7 µM]	-2.7%
CCC(=O)N1CCc2cc(Br)cc(S(=O)(=O)CCC(=O)N3CCN(c4ccccc4OC)CC3)c21	-15.5%	0.3%	.	-5.1%	-38.0%[59 µM]	28.1%
CCC(=O)c1ccccc1OCCCCn1cncn1	10.2%	28.2µM*	-0.2%	5.62µM*	8.91µM*	?
CC1(C)CC(=O)C(C(C2=C(O)CC(C)(C)CC2=O)c2ccc(Br)s2)C(=O)C1 (stereo not given)	-16.4%	-6.9%	2.3%	-14.2%	?	15.2%
CSc1nc2ccc(NC(=O)C3=NN(c4ccccc4)C(=O)CC3)cc2s1	-19.5%	-30.6%	?	?	44.7µM*	-2.3%
Cc1ccc(C(=O)CCS(=O)(=O)c2ccc(Br)cc2)cc1	-2.4%	3.9%	.	-18.5%	28.5%	31.3%
CCOC(=S)N/C(=N\S(=O)(=O)c1ccc(C)cc1)c1ccccc1	5.3%	6.8%	1.2%	-27.6%	7.94µM*	?
O=C(NC(=O)N1CCCC1)c1csnn1	6.5%	0.5%	.	-5.9%	56.2µM*	4.5%
O=S(=O)(c1ccccc1)N1N=C(c2ccc(Br)cc2)CC1c1ccco1 (stereo not given)	?	-17.1%	.	15.8µM*	?	-1.0%
Cc1ccc2c(CC(=O)Nc3cc(C(F)(F)F)ccc3Cl)coc2c1C	-1.5%	-8.0%	.	?	-1.0%[59 µM]	25.6%
O=C(Cc1ccccc1)Nc1ccc2c(c1)OC1(CCCC1)O2	-2.0%	-38.6%	-11.7%	-33.6%	?	-8.1%
COc1ccc(C2/C(=C(/O)c3ccccc3)C(=O)C(=O)N2c2ccccn2)c(OC)c1 (stereo not given)	.	-27.5%	0.0%	15.8%	.	33.2%
Cc1ccc(-c2cc(C(=O)N3CC(C)CC(C)C3)c3ccccc3n2)o1 (stereo not given)	1.1%	79.4µM*	.	28.2µM*	8.91µM*	?
CCN(CC)CCOC(=O)c1ccc(N/C=C(/C#N)c2nc(-c3ccc(OC)cc3)cs2)cc1	-21.7%	?	.	56.2µM*	11.2µM*	?
O=C(c1ccco1)N1CCn2cccc2C1c1ccccc1 (stereo not given)	-10.0%	35.5µM*	?	50.1µM*	?	70.8µM*
Cc1ccc(-c2nc(-c3cccnc3)sc2CC(=O)O)cc1	-1.5%	-15.6%	7.3%	-5.1%	?	24.5%
O=C(O)Cc1ccc(NS(=O)(=O)c2ccccc2Cl)cc1	20.0%	?	-13.9%	-3.6%	22.4µM*	19.8%
CCOC(=O)/C=C/C(=O)OCc1csc(CC(=O)Nc2ccccc2C)n1	3.3%	50.1µM*	.	0.3%	28.9%	50.4%
CCn1c(C(C)NC(=O)c2ccccc2C)n[nH]c1=S (stereo not given)	0.7%	-12.5%	8.7%	?	.	44.7%
COc1ccccc1N1CCN(C(=O)c2cc3c(=O)n(Cc4ccco4)ccc3nc2C)CC1	-9.9%	-20.6%	.	-1.7%	?	69.3%
CCOC(=O)c1cc(C#N)c(SCC(=O)O)[nH]c1=O	?	?	6.0%	31.6µM*	?	12.1%
CN=c1scc(-c2ccc(F)cc2)n1/N=C/c1ccc(O)c(O)c1	3.5%	10µM*	.	31.6µM*	4.47µM*	39.8µM*
CN(CC(=O)Nc1ccc(Cl)c(Cl)c1)C1CCCCC1	-2.0%	-28.1%	9.8%	22.4µM*	22.4µM*	?
SMILES	GLS inh	BAZ2B block	L3MBTL1 inh	JMJD2A Tudor inh	G9a block	HP1b binding inh
COc1ccc(C(=O)NCCN2CCN(C(=O)c3ccc(OC)c(OC)c3)CC2)cc1OC	-6.5%	-6.9%	.	-3.2%	-2.3%	54.8%
O=C(Nc1ccon1)c1ccc(N2CCCCC2)c([N+](=O)[O-])c1	-4.8%	?	-45.1%	?	-45.1%	-32.3%
O=C(COC(=O)c1ccccc1F)NC1CCCC1	82.8%	-0.7%	.	-0.7%	11.7%[0.501 µM]	18.5%
CCOC(=O)Cc1csc(NC(=O)c2cc(=O)c3ccccc3o2)n1	5.1%	-24.5%	1.4%	-13.4%	-44.7%	28.9%
Cn1nc(C(=O)N2CCN(c3ccccc3F)CC2)c2c1-c1ccccc1SC2	7.2%	12.6µM*	.	20µM*	14.1µM*	-19.8%
CN(C)CCOc1cc(Cl)cc(Cl)c1	5.4%	1.2%	-1.2%	1.7%	3.7%	57.2%
COc1cccc(NC(=O)c2cc(-c3ccc(C)o3)nc3ccccc23)c1	-3.9%	?	.	56.2µM*	8.91µM*	1.4%
COC(=O)Cn1c(-c2ccc(OC)cc2)c(-c2ccc(OC)cc2)nnc1=O	0.4%	56.2µM*	-0.6%[2.29 µM]	-16.9%	-13.9%[0.501 µM]	-2.5%
CCOC(=O)c1ccc([N+](=O)[O-])c(CS(=O)(=O)c2ccc(Cl)cc2)c1	-2.7%	?	.	?	-17.0%[2.33 µM]	?
CC(=O)c1ccc(NC(=O)c2cccc(NC(=O)N3CCSc4ncccc43)c2)cc1	3.7%	-10.7%	.	5.5%	?	35.0%
CCOC(=O)/C(=N\Nc1ccc(OC)cc1)c1csc(Nc2ccccc2)n1	-1.5%	?	.	39.8µM*	-13.6%[12.7 µM]	-20.4%
CCCC(=O)N(CCN1CCOCC1)c1nc2c(OC)ccc(OC)c2s1	5.2%	-28.2%	.	-23.6%	?	67.2%
CCOc1ccc(OCCC(=O)N(CC(=O)Nc2ccccc2C(F)(F)F)Cc2ccco2)cc1	-8.1%	50.1µM*	-27.6%	-18.2%	44.7µM*	6.3%
COc1cccc2cc(C(=O)Nc3ccc(F)cc3)c(=Nc3ccc(C(=O)O)cc3)oc12	?	-2.0%	.	-31.2%	35.5µM*	17.7%
CC(=O)Nc1nonc1NC(C)=O	-11.6%	9.6%	-2.0%	-1.4%	-11.5%[59 µM]	35.6%
COc1ccc(N2CC(NC(=O)C(=O)c3c[nH]c4ccccc34)CC2=O)cc1 (stereo not given)	6.9%	4.4%	.	4.9%	4.7%[59 µM]	29.6%
